Data on eleven molecules can be found in ChEMBL document CHEMBL3988442, “University of Dundee, Small-Polar-MMV Screening Library” (2021).

What all share (parameters): scale not given: direction of the effect not stated beside the values
Experiment [1] concerns the target Protein translocase subunit SecA (Escherichia coli (strain K12)) (UniProt P10408). Description: Assay to Identify E. coli SecA ATPase Inhibitors. Format: functional. The following applies: 30 µM.
In experiment [2] the target is T1, Ubiquitin-activating enzyme e1, putative (Leishmania donovani (strain BPK282A1)) (UniProt E9BSI1).
T1 sequence (whole entry): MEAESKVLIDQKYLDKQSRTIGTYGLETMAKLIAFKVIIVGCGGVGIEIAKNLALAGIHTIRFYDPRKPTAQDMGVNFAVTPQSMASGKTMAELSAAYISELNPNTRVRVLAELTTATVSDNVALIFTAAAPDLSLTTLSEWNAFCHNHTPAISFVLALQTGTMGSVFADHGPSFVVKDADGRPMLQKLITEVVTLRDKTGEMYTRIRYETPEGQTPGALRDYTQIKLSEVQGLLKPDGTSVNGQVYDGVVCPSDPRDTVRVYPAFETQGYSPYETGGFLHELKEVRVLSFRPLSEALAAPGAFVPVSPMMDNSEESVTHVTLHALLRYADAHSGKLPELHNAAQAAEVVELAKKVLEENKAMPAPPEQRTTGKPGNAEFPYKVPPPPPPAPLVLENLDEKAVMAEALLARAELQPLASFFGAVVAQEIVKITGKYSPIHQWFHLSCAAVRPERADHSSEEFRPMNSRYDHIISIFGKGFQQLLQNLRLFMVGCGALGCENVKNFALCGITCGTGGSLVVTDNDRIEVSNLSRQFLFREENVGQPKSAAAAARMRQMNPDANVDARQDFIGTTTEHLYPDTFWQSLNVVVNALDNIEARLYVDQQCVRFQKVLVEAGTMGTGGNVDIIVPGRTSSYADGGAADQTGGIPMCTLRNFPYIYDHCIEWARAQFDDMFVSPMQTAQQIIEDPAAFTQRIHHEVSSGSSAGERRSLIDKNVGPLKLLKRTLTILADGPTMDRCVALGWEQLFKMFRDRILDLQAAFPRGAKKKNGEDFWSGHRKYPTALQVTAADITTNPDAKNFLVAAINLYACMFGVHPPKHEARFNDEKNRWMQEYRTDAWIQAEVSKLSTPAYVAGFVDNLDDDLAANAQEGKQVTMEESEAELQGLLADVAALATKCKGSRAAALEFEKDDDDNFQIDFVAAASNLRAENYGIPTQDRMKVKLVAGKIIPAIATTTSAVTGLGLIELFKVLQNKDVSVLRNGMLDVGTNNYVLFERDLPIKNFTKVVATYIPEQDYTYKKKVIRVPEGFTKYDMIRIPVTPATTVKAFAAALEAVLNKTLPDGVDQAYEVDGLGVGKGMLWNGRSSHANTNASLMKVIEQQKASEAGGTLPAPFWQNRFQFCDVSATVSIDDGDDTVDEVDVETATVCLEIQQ
The experiment can be described thus: Leishmania donovani Ubiquitin Activating Enzyme (LdE1). The experiment is classed as functional. To be noted: 30 µM.

The target of experiment [3] is AMP-activated protein kinase, AMPK (Homo sapiens) (UniProt P54646+O43741+P54619+Q9UGJ0+Q9Y478+Q13131+Q9UGI9). Description: AMP-dependent Kinase enzyme assay. An in vitro enzyme assay that detects ADP turnover that is directly proportional to AMPK activity. This uses naive AMPK that is activated during the assay with MK-8722. Format: functional. To be noted: 30 µM.

Experiment [4] has as its target Sialic acid-binding Ig-like lectin 9 (Homo sapiens) (UniProt Q9Y336). The experiment can be described thus: Hs-Siglec9 ALPHAscreen SOP 20170721. The following applies: 10 µM. Background: In Alpha technology, singlet oxygen from a donor bead excites a nearby acceptor bead.
The subject of experiment [5] is Trypanosoma cruzi. The experiment can be described thus: Trypanosoma cruzi phosphomannomutase and mannose-1-phosphate guanylyltransferase assay. The experiment is classed as functional. The following applies: 10 µM.
Experiment [6] concerns the target T2, Arginase-2, mitochondrial (Homo sapiens) (UniProt P78540).
T2 sequence (whole entry): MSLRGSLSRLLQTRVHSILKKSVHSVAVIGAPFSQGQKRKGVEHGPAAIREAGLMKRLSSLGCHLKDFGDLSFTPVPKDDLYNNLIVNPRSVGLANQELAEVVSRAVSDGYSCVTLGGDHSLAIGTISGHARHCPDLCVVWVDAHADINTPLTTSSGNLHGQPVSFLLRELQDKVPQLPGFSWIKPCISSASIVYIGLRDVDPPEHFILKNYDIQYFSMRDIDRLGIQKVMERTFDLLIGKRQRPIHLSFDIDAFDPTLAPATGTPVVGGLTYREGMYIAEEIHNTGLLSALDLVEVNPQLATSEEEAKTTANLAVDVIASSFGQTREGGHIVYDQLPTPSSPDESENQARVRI
Description: in vitro enzyme assay to detect the production of urea directly proportional to the activity of Arginase II. Further: in the data most compounds retested in dose-response had high values. The following applies: 33.3 µM. The experiment is classed as functional.

The target of experiment [7] is T3, Proteasome subunit beta (Trypanosoma cruzi) (UniProt O96673).
T3 sequence (whole entry): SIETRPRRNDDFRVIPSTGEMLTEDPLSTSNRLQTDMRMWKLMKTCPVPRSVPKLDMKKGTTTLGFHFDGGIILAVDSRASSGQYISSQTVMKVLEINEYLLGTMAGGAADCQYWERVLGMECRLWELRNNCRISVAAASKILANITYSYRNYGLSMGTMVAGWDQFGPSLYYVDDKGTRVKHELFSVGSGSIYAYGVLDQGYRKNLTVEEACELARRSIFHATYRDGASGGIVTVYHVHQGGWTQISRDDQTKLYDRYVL
Description: Trypanosoma cruzi proteasome chymotrypsin-like activity (TcProtChymo) assay. Further: in the data most compounds retested in dose-response had high values. Format: functional. The following applies: 9.37 µM.

The species named for experiment [8] is Homo sapiens. Description: To identify inhibition of the IFN signalling (Jak-Stat) pathway via expression of an eGFP reporter gene under the control of an IFN-stimulated response element (ISRE) containing MxA promoter. The experiment is classed as functional. To be noted: 30 µM.
Experiment [9] deals with T4, Tyrosyl-tRNA synthetase, putative (Trypanosoma cruzi (strain CL Brener)) (UniProt Q4DSP6).
T4 sequence (whole entry): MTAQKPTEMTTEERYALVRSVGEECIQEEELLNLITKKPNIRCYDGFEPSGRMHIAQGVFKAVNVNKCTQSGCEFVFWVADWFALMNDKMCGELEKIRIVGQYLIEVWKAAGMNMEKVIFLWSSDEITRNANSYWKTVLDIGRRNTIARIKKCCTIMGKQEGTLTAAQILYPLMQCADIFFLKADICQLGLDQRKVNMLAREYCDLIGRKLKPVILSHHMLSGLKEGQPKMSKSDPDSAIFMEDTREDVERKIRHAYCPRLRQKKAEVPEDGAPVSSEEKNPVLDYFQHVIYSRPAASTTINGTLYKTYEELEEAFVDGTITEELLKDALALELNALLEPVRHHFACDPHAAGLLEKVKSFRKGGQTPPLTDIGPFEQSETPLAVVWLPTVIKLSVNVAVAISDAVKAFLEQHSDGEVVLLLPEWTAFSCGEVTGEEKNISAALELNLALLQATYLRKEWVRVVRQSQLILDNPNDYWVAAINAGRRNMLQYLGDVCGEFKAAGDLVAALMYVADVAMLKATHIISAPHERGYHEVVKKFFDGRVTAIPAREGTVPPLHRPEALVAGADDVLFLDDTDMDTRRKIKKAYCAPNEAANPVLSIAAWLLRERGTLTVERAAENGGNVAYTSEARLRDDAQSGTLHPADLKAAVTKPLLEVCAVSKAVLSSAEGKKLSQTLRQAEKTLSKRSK
Description: Trypanosoma cruzi tyrosyl tRNA synthetase (TcYRS) _High Tyrosine SOP. Further: in the data most compounds retested in dose-response had high values. Format: functional. The following applies: 30 µM.

The target in experiment [10] is T4, Tyrosyl-tRNA synthetase, putative (Trypanosoma cruzi (strain CL Brener)). The experiment can be described thus: Trypanosoma cruzi tyrosyl tRNA synthetase (TcYRS) SOP. Format: functional. The following applies: 30 µM.
The target in experiment [11] is Chromo domain-containing protein 1 (Saccharomyces cerevisiae (strain ATCC 204508 / S288c) (Baker's yeast)) (UniProt P32657). Description: ScCHD-1 Enzyme Inhibition Assay. Further: in the data most compounds retested in dose-response had high values. The following applies: 30 µM. The experiment is classed as functional.

For some of these results: Entries with a potency or affinity are not part of this list.

Chain of Chromo domain-containing protein 1 (Saccharomyces cerevisiae (strain ATCC 204508 / S288c) (Baker's yeast)) (P32657 whole entry, the tested form may be a part): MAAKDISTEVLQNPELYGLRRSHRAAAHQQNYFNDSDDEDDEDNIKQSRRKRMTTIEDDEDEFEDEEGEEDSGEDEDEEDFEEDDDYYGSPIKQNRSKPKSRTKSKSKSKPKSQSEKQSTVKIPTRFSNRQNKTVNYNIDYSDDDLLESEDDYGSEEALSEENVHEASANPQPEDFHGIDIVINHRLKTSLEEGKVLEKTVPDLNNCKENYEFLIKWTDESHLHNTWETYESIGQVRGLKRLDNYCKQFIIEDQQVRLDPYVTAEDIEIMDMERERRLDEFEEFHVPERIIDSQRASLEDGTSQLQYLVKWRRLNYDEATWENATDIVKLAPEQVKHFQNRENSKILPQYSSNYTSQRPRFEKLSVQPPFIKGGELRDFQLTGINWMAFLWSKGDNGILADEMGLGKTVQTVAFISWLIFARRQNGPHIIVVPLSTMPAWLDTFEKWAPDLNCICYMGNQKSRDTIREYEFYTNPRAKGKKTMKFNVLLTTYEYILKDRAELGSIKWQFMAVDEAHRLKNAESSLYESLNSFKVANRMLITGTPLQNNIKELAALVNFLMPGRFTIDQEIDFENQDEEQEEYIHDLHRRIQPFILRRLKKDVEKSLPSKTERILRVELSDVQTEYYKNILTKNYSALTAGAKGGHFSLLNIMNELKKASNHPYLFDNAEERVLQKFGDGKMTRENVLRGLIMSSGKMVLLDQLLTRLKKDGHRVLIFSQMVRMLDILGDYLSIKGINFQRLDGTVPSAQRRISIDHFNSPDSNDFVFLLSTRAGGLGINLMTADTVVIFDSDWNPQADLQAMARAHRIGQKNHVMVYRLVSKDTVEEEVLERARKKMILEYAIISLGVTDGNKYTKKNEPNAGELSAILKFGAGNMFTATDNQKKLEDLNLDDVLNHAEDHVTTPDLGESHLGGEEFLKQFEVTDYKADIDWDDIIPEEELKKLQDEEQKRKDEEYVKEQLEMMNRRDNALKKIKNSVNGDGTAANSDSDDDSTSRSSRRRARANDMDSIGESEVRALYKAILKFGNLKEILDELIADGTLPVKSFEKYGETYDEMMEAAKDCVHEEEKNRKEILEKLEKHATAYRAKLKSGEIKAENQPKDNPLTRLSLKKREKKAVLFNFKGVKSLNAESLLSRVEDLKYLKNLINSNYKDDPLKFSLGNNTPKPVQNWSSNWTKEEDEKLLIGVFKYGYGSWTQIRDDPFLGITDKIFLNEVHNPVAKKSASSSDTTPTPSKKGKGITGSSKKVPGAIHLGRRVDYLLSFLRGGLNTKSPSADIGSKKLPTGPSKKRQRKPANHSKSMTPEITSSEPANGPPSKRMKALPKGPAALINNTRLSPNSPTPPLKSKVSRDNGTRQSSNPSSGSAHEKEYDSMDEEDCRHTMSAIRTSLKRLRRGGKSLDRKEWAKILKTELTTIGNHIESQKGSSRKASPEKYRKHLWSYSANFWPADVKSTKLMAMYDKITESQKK
Chain of Sialic acid-binding Ig-like lectin 9 (Homo sapiens) (Q9Y336 whole entry): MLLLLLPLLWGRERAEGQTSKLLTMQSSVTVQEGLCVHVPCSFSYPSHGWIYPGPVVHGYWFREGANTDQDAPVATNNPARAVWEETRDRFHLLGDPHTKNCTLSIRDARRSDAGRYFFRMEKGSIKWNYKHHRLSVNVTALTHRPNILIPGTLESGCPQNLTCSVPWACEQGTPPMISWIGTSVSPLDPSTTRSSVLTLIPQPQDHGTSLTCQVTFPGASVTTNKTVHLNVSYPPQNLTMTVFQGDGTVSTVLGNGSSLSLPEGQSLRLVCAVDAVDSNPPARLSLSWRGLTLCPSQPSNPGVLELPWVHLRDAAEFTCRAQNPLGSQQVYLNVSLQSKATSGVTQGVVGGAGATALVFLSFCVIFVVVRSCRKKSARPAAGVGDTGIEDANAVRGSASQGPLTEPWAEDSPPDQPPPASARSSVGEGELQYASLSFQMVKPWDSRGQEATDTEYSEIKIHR
Chain of Protein translocase subunit SecA (Escherichia coli (strain K12)) (P10408 whole entry): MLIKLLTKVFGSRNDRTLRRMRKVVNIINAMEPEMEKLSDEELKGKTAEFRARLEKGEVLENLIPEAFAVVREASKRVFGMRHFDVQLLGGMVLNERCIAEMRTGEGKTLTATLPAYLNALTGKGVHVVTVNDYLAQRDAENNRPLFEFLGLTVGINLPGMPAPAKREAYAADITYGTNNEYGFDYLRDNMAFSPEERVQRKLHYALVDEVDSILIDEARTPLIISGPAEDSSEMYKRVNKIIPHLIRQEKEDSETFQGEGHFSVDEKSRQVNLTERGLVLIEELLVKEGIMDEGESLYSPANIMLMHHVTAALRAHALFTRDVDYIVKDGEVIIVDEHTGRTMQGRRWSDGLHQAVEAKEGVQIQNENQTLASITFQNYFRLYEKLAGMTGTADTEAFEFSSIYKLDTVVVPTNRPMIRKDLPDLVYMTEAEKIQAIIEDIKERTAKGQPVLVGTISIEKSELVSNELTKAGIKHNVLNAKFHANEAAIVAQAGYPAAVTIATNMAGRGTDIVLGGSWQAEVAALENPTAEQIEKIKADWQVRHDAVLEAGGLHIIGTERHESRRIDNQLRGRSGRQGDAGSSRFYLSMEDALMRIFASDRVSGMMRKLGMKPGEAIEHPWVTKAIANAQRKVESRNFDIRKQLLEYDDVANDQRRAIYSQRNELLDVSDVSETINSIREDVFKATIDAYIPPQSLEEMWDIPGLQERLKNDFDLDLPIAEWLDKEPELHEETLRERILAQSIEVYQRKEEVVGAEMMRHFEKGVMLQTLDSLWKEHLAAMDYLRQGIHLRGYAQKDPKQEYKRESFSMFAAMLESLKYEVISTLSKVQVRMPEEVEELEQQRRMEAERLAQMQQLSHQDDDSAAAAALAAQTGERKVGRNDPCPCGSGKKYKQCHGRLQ

With `O=C(c1cc(F)ccc1F)C1CCN(C(=O)c2ccc(=O)[nH]n2)CC1`, the Percent Effect is -2.7% in experiment [1]; 13% in experiment [2]; 0.316% in [3]; 0.809% in experiment [4]; -3.43% in experiment [5]; 2.32% in [6]. Also, the Percent Effect is 7.52% in [7]; 15.8% in experiment [8]; 3.81% in experiment [9]; 18.8% in [10]; -6.34% in experiment [11].

Turning to `Cc1nn(C)c(C)c1CC(=O)N1CCCC(n2ccnc2)C1` (stereo unspecified), the Percent Effect in experiment [1] was -1.6%; in experiment [2] it was -5.26%; in [3], -1.17%; in [4], -5.34%; in experiment [5], -3.27%; in [6], 1.8%. For the same molecule, the Percent Effect was -0.592% in [7]; -1.26% in experiment [8]; 1.48% in [9]; -1.24% in [10]; -1.5% in [11].

In the case of `CCn1ncc2c1CCCC2NCc1cccc2c1OCCO2` (stereo unspecified), the Percent Effect in [1] was -2.98%; in experiment [2] it was -6.33%; in [3], 6.39%; in experiment [4] it was -0.488%; in experiment [5], -0.718%; in experiment [6], 4.09%. For the same molecule, the Percent Effect in experiment [7] is 0%; in experiment [8], 12.6%; in experiment [9], 0%; in experiment [10] it was 2.53%; in [11], -17.9%.

For the molecule `Cc1nc(C2CCCN2CCCS(=O)(=O)N(C)C)no1` (stereo unspecified), the Percent Effect was -4.22% in experiment [1]; 28.9% in experiment [2]; -4.98% in experiment [3]; -5.59% in experiment [4]; 2.26% in experiment [5]; -0.383% in [6]. Also, the Percent Effect in experiment [7] is 13.4%; in [8], 10.9%; in [9], -5.39%; in experiment [10] it was 17.1%; in experiment [11] it was -9.28%.

On to `COCCC(=O)N1CC[C@@H](N(C)C)[C@@H]1Cc1ccccc1`, for which the Percent Effect in experiment [1] was -3.9%; in experiment [2], 5.33%; in experiment [3], 10.6%; in [4] it was 4.93%; in experiment [5], -0.394%; in [6] it was -1.17%. Moreover, the Percent Effect was 5.37% in experiment [7]; -2.67% in experiment [8]; 5.32% in experiment [9]; 6.41% in [10]; -0.866% in experiment [11].

In the case of `CCCS(=O)(=O)N1CCN(c2cc(-n3nc(C)cc3C)nc(C)n2)CC1`, the Percent Effect in experiment [1] is -2.23%; in experiment [2] it was 0%; in experiment [3], -0.103%; in experiment [4], 1.6%; in [5], 7.57%; in experiment [6], 2.76%. Moreover, the Percent Effect in experiment [7] is 10.7%; in experiment [8] it was -11%; in experiment [9] it was 2.15%; in experiment [10], -3.7%; in experiment [11] it was -4.3%.

Consider `CN(C)c1ncc(CN2CCOC(C(=O)Nc3ccccc3)C2)cn1` (stereo unspecified), for which the Percent Effect in experiment [1] is -0.531%; in experiment [2] it was 16%; in experiment [3] it was 2.21%; in [4], -8.34%; in [5] it was 2.36%; in [6], 71.6%. Moreover, the Percent Effect in experiment [7] is 18.6%; in experiment [8], 23.5%; in [9], 3.19%; in [10], 14.1%; in experiment [11], -7.74%.

As to `Cc1nc(C)c(C(=O)N2CCC(Nc3cccnc3)CC2)s1`, the Percent Effect in experiment [1] is 0.905%; in experiment [2], -2.74%; in experiment [3], -10.4%; in experiment [4], 50.9%; in experiment [5], -3.37%; in [6] it was 8.38%. Moreover, the Percent Effect in experiment [7] is 14.5%; in experiment [8] it was -5.72%; in [9] it was 2.08%; in experiment [10], 3.7%; in [11] it was -3.74%.

Regarding `Cc1cnn(CCNCCCOc2ccccc2)c1`, the Percent Effect in experiment [1] was 1.02%; in [2], -21.1%; in experiment [3], -5.54%; in experiment [4], 5.86%; in experiment [5] it was 3.27%; in experiment [6], 1.08%. The Percent Effect was 6.85% in experiment [7]; -25% in [8]; 6.4% in experiment [9]; 3.7% in experiment [10]; -0.782% in experiment [11].

In the case of `c1csc(-c2nc(CN3CCOC(Cn4cccn4)C3)co2)c1` (stereo unspecified), the Percent Effect in experiment [1] was -4.59%; in [2], 18.9%; in experiment [3] it was -12.4%; in experiment [4] it was 19.6%; in experiment [5] it was 6.32%; in [6], -8.82%. The Percent Effect in [7] is 9.01%; in experiment [8] it was 16.2%; in experiment [9] it was 7.39%; in experiment [10], 23.5%; in [11], -11.2%.

With `Cn1cc(C(=O)NC2CCN(C(=O)NCC3CCSCC3)CC2)cn1`, the Percent Effect in [1] is -7.28%; in experiment [2], 6.33%; in experiment [3], 11.5%; in [4], 2.29%; in [5], -2.15%; in experiment [6] it was 2.37%. For the same molecule, the Percent Effect in [7] was found to be 8.75%; in experiment [8], 24.4%; in experiment [9] it was 11.5%; in [10], 15.2%; in [11], 1.7%.
